Source: PubChem BioAssay (NCATS)
Results filed as inconclusive are left out. Calls of active or inactive are those of the source. Calls follow the shape of the dose curve; as a rule, active = well fitted inhibition curve with a large enough effect; inconclusive = small, poorly fitted or top-dose-only effect; inactive = flat fitted curve, though single readings scatter.

tested on: CRL-7250; test: qHTS assay to identify novel small-molecules to repurpose for Merkel cell carcinoma treatment (AID 1296009); conditions: MCC and control cell lines, CellTiter-Glo viability, 72 h; series mostly up to 92 µM; activity change, negative = cytotoxicity: at the top concentration; also: nearly all actives have a fitted effect of over 60% in size
Text: MCC is a rare and aggressive neuroendocrine skin cancer with limited treatment options. Approximately 80% of MCCs have the Merkel cell polyomavirus (MCPyV) DNA integrated into the host genome (virus-positive: VP-MCC) and viral oncogenes drive oncogenesis. The remaining MCCs are virus-negative (VN-MCC) and are caused by UV mutagenesis. To identify novel treatments for VP-MCC and/or VN-MCC we screened three VP-MCC cell lines (WAGA, MKL-1, MKL-2), three VN-MCC cell lines (MCC-13, MCC-26, UISO), and four immortalized, non-transformed control cell lines (HaCaT, HEK293T, CRL7250, NIH-3T3) against ~2,400 compounds in the NCGC Pharmaceutical Collection (NPC) and ~1,900 compounds in the Mechanism Interrogation PlatE (MiPE). Using cell viability as a readout (CellTiter-Glo assay) we found both overlapping and distinct drugs that can be repurposed for the treatment of VP-MCC and VN-MCC.
A high-throughput screen was conducted in 1536-well white flat bottom plates (Corning) on a Kalypsys robotic system. Cell lines WAGA, MKL-1, MKL-2, MCC-13, MCC-26, UISO, HaCaT, HEK293T, CRL7250, and NIH-3T3 were screened against 2 small molecule annotated drug libraries NPC and MIPE in dose response (8 and 11 pt. respectively) measuring cell viability after 72 hours of incubation. […] A 1,536 pintool (Kalypsys) was used to transfer 23 nL of compound in DMSO to the 1,536-well assay plates. After 72 hr incubation at 37 degree celsius, 2.5 uL of CellTiter-Glo (Promega) was dispensed into each well using a BiorapTR. Plates were incubated at room temperature for 10 min, transferred to a ViewLux (PerkinElmer) and the luminescence was recorded using an exposure time of 2 seconds. Relative luminescence units (RLUs) were normalized to in-plate controls (no cells as a positive (cytotoxicity) control, DMSO as negative control) and the normalized data was processed using NCATS in-house software.

Compound	outcome
CN(C)CCOc1ccc(-c2nc(-c3ccc4c(c3)CCC4=NO)c(-c3ccncc3)[nH]2)cc1	inactive
N#Cc1c[nH]c2c(C(=O)N3CCN(CCc4ccc(F)cc4)CC3)cccc12	inactive
COc1cc2c(cc1OC)CN(C(=O)[C@@H](NCc1ccncc1)C(C)(C)C)CC2	inactive
COc1ccc(NC(=O)C2C[C@H](C)CC[C@H]2C(C)C)cc1 (stereo not given in full)	inactive
CC1(C)CC(O)CC(C)(C)N1[O]	inactive
Cc1ccc(C)c(NC(=O)CNS(=O)(=O)c2ccc3[nH]c(=O)oc3c2)c1	inactive
COC(=O)c1[nH]c(=O)c2ccccc2c1-c1ccc[nH]1	inactive
Nc1ncnc2c1ncn2CCNCCCCCO	inactive
CC1(C)CC[C@@]2(C(=O)O[C@@H]3O[C@H](CO)[C@@H](O)[C@H](O)[C@H]3O)C(C1)C1=CCC3[C@@]4(C)CC[C@@H](O[C@@H]5O[C@H](C(=O)O)[C@@H](O[C@@H]6OC[C@@H](O)[C@H](O)[C@H]6O)[C@H](O[C@@H]6OC[C@](O)(CO)[C@H]6O)[C@H]5O)C(C)(C)C4CC[C@@]3(C)[C@]1(C)C[C@H]2O (stereo not given in full)	inactive [at 9.27 µM]
CC1(C)CC2C(O)C3=C(CC(C)(O)C2C1)C(=O)OC3 (stereo not given)	inactive
Cc1ncc([N+](=O)[O-])n1CC(O)CN1CCOCC1 (stereo not given)	inactive
CC(C)=CCC[C@](C)(O[C@@H]1O[C@H](CO[C@@H]2OC[C@H](O)[C@H](O)[C@H]2O)[C@@H](O)[C@H](O)[C@H]1O)[C@H]1CC[C@]2(C)[C@@H]1[C@H](O)C[C@@H]1[C@@]3(C)CC[C@H](O[C@@H]4O[C@H](CO)[C@@H](O)[C@H](O)[C@H]4O[C@@H]4O[C@H](CO)[C@@H](O)[C@H](O)[C@H]4O)C(C)(C)[C@@H]3CC[C@]12C	inactive [at 17.4 µM]
O=C(O)Cc1nn(Cc2nc3cc(C(F)(F)F)ccc3s2)c(=O)c2nccnc12	inactive
C[C@@H]1O[C@@H](O[C@H]2[C@H](O[C@H]3[C@H](O[C@H]4CC[C@@]5(CO)C(CC[C@]6(C)C5CC=C5C7CC(C)(C)C[C@@H](O)[C@]7(C)CC[C@]56C)C4(C)C)O[C@H](C(=O)O)[C@@H](O)[C@@H]3O)OC[C@@H](O)[C@@H]2O)[C@H](O)[C@H](O)[C@H]1O (stereo not given in full)	inactive [at 9.27 µM]
CCc1ccc(Cc2ccc3c(c2)[C@]2(OC3)O[C@H](CO)[C@@H](O)[C@H](O)[C@H]2O)cc1	inactive
CC(C)c1ccc(NC(=O)Cn2cnc3c2c(=O)n(C)c(=O)n3C)cc1	inactive
COc1cc(C(CO)C(OC2OC(CO)C(O)C(O)C2O)c2ccc(O)c(OC)c2)ccc1O (stereo not given)	inactive [at 17.4 µM]
CN1C(=O)CN=C(c2ccccc2Cl)c2cc(Cl)ccc21	inactive
C[C@@H]1O[C@@H](O[C@@H]2[C@@H](O[C@@H]3O[C@@H](C)[C@H](O[C@@H]4OC[C@H](O)[C@H](O[C@@H]5OC[C@@H](O)[C@H](O)[C@H]5O)[C@H]4O)[C@@H](O[C@@H]4OC[C@](O)(CO)[C@H]4O)[C@H]3O)[C@H](OC(=O)[C@]34CCC(C)(C)C[C@H]3C3=CCC5[C@@]6(C)C[C@H](O)[C@H](O[C@@H]7O[C@H](CO[C@@H]8OC[C@H](O)[C@H](O)[C@H]8O)[C@@H](O)[C@H](O)[C@H]7O)C(C)(C)C6CC[C@@]5(C)[C@]3(C)C[C@H]4O)OC[C@H]2O)[C@H](O)[C@H](O)[C@H]1O (stereo not given in full)	inactive [at 9.27 µM]
COc1cc(N2CCC(C(N)=O)CC2)ccc1Nc1nc(N)c(Cl)c(Nc2ccccc2S(=O)(=O)C(C)C)n1	inactive

Compound	outcome
COC(=O)C1=C2Nc3ccccc3C23CCN2CCCC(C(C)O)(C1)C23 (stereo not given)	inactive
CCC(C)C(=O)O[C@@H]1[C@@H](O)[C@@H](O[C@H]2O[C@H](CO)[C@@H](O)[C@H](O)[C@H]2O)O[C@H](CO)[C@H]1O (stereo not given in full)	inactive [at 17.4 µM]
C[C@@H](CN1CCC2(CC1)C(=O)NCN2c1cccc(F)c1)NC(=O)c1ccc(Br)cc1	inactive
Clc1cccc(COc2cncc(N3CCNCC3)n2)c1	inactive
CCN(CCN(C)C)C(=O)CNCc1cc(C(N)=O)ccn1	inactive
CC(C#N)C(C)O[C@@H]1O[C@H](CO)[C@@H](O)[C@H](O)[C@H]1O (stereo not given in full)	inactive
O=C(O)CCC=CCC[C@@H]1[C@H](N2CCCCC2)[C@@H](O)C[C@@H]1OCc1ccc(-c2ccccc2)cc1	inactive
C[C@H](NCc1ccc(OCc2ccccc2F)cc1)C(N)=O	inactive
O=C(NCc1nc2ccccc2c(=O)n1-c1ccc(F)cc1)Nc1ccc(Cl)c(C(F)(F)F)c1	inactive
CC(=O)OCC(Cc1ccccc1)NC(=O)C(Cc1ccccc1)NC(=O)c1ccccc1 (stereo not given)	inactive [at 17.4 µM]
CCCCNc1ccc(-c2ccc(CN3CCOCC3)cn2)c(NC2CCC(O)CC2)c1 (stereo not given)	inactive [at 17.4 µM]
O=C(O)CCCc1c[nH]c2ccccc12	inactive
CCC(=O)N[C@@H]1Cc2ccccc2[C@H](c2ccccc2)C1	inactive
CC1C(=O)CC2C3C(O)CC(C(=O)O)C12CC3(C)C (stereo not given)	inactive
CC1(C)CC[C@]2(C(=O)O[C@@H]3O[C@H](CO)[C@@H](O)[C@H](O)[C@H]3O)CC[C@]3(C)C(=CCC4[C@@]5(C)C[C@@H](O)[C@H](O)[C@@](C)(CO)C5[C@H](O)C[C@]43C)C2[C@@H]1O (stereo not given in full)	inactive [at 17.4 µM]
COCCOc1ccc(N2CCN(CCn3ncc4c3nc(N)n3nc(-c5ccco5)nc43)CC2)cc1	inactive
O=C(O[C@@H]1O[C@H](CO)[C@@H](O)[C@H](O)[C@H]1O)c1ccccc1	inactive
CCOc1nc2c(N)ncnc2n1CC	inactive
C/C=C(\C)C(=O)OC1CC2C(CC=C3CC(OC4CC(OC)C(OC5CC(OC)C(OC6CC(OC)C(OC7CC(OC)C(OC8CC(OC)C(OC9OC(CO)C(O)C(O)C9O)C(C)O8)C(C)O7)C(C)O6)C(C)O5)C(C)O4)CCC32C)C2(O)CCC(C(C)=O)C12C (stereo not given)	inactive [at 9.27 µM]
CCCCC(=O)N1c2ccccc2NC2=C(C(=O)CCC2)C1c1ccccc1Cl (stereo not given)	inactive
